We go through 40 compounds from PubChem BioAssay (NCI).

Structures are written as SMILES. About 83,000 compounds went through this panel and 20% of them were active in at least one assay; those are over-represented in the sample as a whole.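 A percent growth of 40 corresponds to 60% growth inhibition; 0 means no net growth; -100 means all cells died. Active threshold: below 10.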 A number with no mark means an inactive call. The source made the active and inactive calls.

This test concerns NCI/ADR-RES ovarian. The test is described as follows: NCI-60 one-dose screen, 48 h (100 = growth as untreated, 0 = no growth, -100 = all killed). The settings on record: 10 µM unless noted. As for the experimental part:
Growth inhibition of the NCI/ADR-RES human […] tumor cell line is measured as a screen for anti-cancer activity. Cells are grown in 96 well plates and exposed to the test compound for 48 hours. Compounds are tested at a single concentration, which is 10^-5 M for most compounds. The reported endpoint is percent growth (GI% or GIPRCNT), where numbers from 0 - 100% represent growth inhibition, and numbers from -100% - 0 represent cell death. For example, a value of 40 represents 60% growth inhibition. A value of 0 means no net growth occurred over the course of the experiment. A value of -40 indicates 40% of cells at the beginning of the experiment died by the end of the experiment. A value of -100 means all cells are dead at the end of the experiment.
NCI-60 Human Tumor Cell Lines Screen was performed using the standard one-dose NCI protocol, which is described in more detail at https://dtp.cancer.gov/discovery_development/nci-60/default.htm.
Compounds with GIPRCNT values below 10 were considered active. Activity score was based on GIPRCNT using the following formula: […]
Score is 0 for GIPRCNT values of 100 or above, 50 for GIPRCNT values of 0, and 100 for GIPRCNT values of -100.
For `COc1cnc2c(c1)C(=O)c1c-2n(CCCN2CCC(O)CC2)c(=O)c2cc(Cl)ccc12`, the growth is 28.3%.
Next, `NN1C(=O)CSC1=S`: 114%.
Consider `Cn1ccnc1C(=O)/C=C/c1ccc(CC(=O)Nc2ccc(C(F)(F)F)cc2)cc1`, for which the growth was 6.64% (active).
Then `Cc1cc(N(CCNc2ccnc3cc(Cl)ccc23)Cc2ccc3c(c2)OCO3)nc(N2CCN(C)CC2)n1`, with 40.9%.
With `CNc1ncc2cc(-c3cc(NC(=O)NCCC(C)(C)C)c(F)cc3C)c(C)nc2n1`, the growth is 24.7%.
Next, `CN(C)C/C=C/C(=O)Nc1cc2c(Nc3ccc(F)c(Cl)c3)ncnc2cc1O[C@H]1CCOC1`: 5.68% (active); `COc1cc(-c2nc(C(=O)Nc3ccc(C)cc3)nn2-c2ccc(F)c(F)c2)cc(OC)c1OC`: 93.6%; `CC(=O)OCCC/C(=C\c1ccc2ccccc2c1)[N+](=O)[O-]`: -7.25% (active).
Then `COc1cccc(Nc2ncnn3ccc(CN4CC[C@@H](N)[C@H](O)C4)c23)c1`, with 19.4%; and `C=CC(=O)N1CCC[C@H](n2c(=O)n(-c3ccc(Oc4ccccc4)cc3)c3c(N)ncnc32)C1`, with 74.9%; and `C[C@H](NC(=O)c1c(N)nn2cccnc12)c1cc2cccc(C#Cc3cnn(C)c3)c2c(=O)n1-c1ccccc1`, with 31.1%.
Then `CCCCn1c(C)nc2ccc(Nc3nc(N4CCN(C)CC4)nc4nc[nH]c34)cc21`, with 104%.
For the compound `COc1cccc2cc(-c3nc(C4CCC(C(=O)O)CC4)n4ncnc(N)c34)[nH]c12` (stereo not given), the growth was 2.94% (active).
Next, `COc1cnc2c(c1)C(=O)c1c-2n(CCCN2CCC(N)CC2)c(=O)c2cc([N+](=O)[O-])ccc12`: 76%; `Cc1cc(Nc2cc(N3CCN(C)CC3)nc(/C=C/c3ccccc3)n2)n[nH]1`: 15.7%; `COc1cc(Nc2ncc(F)c(Nc3ccc4c(n3)NC(=O)C(C)(C)O4)n2)cc(OC)c1OC`: 59.1%.
Next, `Nc1ccc(S(=O)(=O)O)c2cc(S(=O)(=O)O)cc(O)c12`: 105%.
Then `C=C1C(=O)O[C@H]2[C@H]1CC/C(Cn1cc(-c3cc(C)c(C)cc3C)nn1)=C\CC[C@@]1(C)O[C@@H]21`, with 5.12% (active); and `Cc1cc(Oc2ccccc2)ccc1Nc1ncnc2ccc(-c3cnc(Cl)c(NS(C)(=O)=O)c3)cc12`, with 54.6%; and `N#Cc1ccc(-n2nnc3ccccc32)cc1C#N`, with 101%.
`CCCCN1CCCC[C@@H]1C(=O)N[C@H](C(=O)N(C)[C@H](CCc1nc(C(=O)N[C@@H](Cc2ccccc2)C[C@H](C)C(=O)OC)cs1)C(C)C)C(C)C`: the growth was 65.4%.
Then `CC(C)=CCc1cc2c(cc1O)C1=C(C(=O)C3=C(C1=O)S(=O)(=O)CCN3)C(C=C(C)C)O2` (stereo not given), with 73.8%; and `CCN(CC)CCNc1ccc(N=Nc2cnc3ccccc3c2)c2ccccc12`, with -40% (active); and `Cc1cc(Nc2ncnc3ccc(NC4=NC(C)(C)CO4)cc23)ccc1Oc1ccn2ncnc2c1`, with 63.3%.
Then `COc1c(OCCCN2CCOCC2)ccc2c3n(c(=NC(=O)c4cnc(N)nc4)nc12)CCN3`, with 22.7%.
Next, `O=C(CNc1nnc(-c2ccc(Cl)cc2)o1)Nc1ccc(-c2nc3ccccc3s2)cc1`: 98.9%; `CC[C@@H]1C(=O)N(C)c2cnc(Nc3ccc(C(=O)NC4CCC(N5CCN(CC6CC6)CC5)CC4)cc3OC)nc2N1C(C)C` (stereo not given in full): 25.8%.
`Cc1ccccc1N1C(c2ccccc2)=NNC12C=CC(=O)C=C2Cl` (stereo not given): the growth was 98.7%.
Then `COC(=O)C1=C(C(=O)OC)C23C=C(C)C1C2=C(C)C1(CC1)[C@@](C)(O)C3=O` (stereo not given in full), with -3.49% (active).
Then `CC/C=C\C[C@H]1C/C=C2/C(=O)C=C[C@@H]2C/C=C\CCCC(=O)O1`, with -1.72% (active); and `CSc1nc2ncncc2[nH]1`, with 106%; and `COC(=O)[C@]12CC[C@@H](C)[C@H](C)[C@@H]1C1=CC[C@@H]3[C@@]4(C)C(c5cnco5)=C[C@@](C)(CO)C4=CC[C@@]3(C)[C@]1(C)CC2`, with 53.9%.
As to `O=C(NOC[C@H](O)CO)c1ccc(F)c(F)c1Nc1ccc(I)cc1F`, the growth was 59.2%.
Next, `COc1ccc2c(CCc3ccc(Cl)cc3)c3[n+](cc2c1OC)CCc1cc2c(cc1-3)OCO2`: 101%.
Next, `CN1CCC(COc2cnc(-c3cccc(Cn4nc(-c5cccc(C#N)c5)ccc4=O)c3)nc2)CC1`: 82.2%; `CN1CCC(CNc2ccc3ncc(-c4cccc(OC(F)(F)F)c4)n3n2)CC1`: -4.75% (active); `FC(F)c1nc2ccccc2n1-c1nc(N2CCOCC2)nc(N2CCOCC2)n1`: -12.9% (active).
Then `C/C(=C(/c1ccc(Cl)cc1)c1ccc(OCCN2CCCCCC2)cc1)c1ccccc1`, with 90%; and `Cc1csc(-c2nnc(Nc3ccc(Oc4ncccc4-c4ccnc(N)n4)cc3)c3ccccc23)c1`, with 50%.
Regarding `Clc1nc(Cl)c2ncn(CC#CCn3cnc4c(Cl)nc(Cl)nc43)c2n1`, the growth was 59.8%.
